The values below come from the supplement of paper PMC13380429.

Assay [1] concerns Vero E6 infected with SARS-CoV-2. Nature of the assay: morphology score (similarity to uninfected cells); higher = more like uninfected cells. As to conditions: 24 h.
For assay [2] the test system is unchanged. Nature of the assay: SARS-CoV-2 infection rate relative to infected DMSO; higher = more infection, active = 60 or less. As to conditions: 24 h.

Regarding `COc1ccsc1CNCC[C@@]1(c2ccccn2)CCOC2(CCCC2)C1` (10 µM), in assay [1], the morphology score is -0.0456. For the same molecule, the SARS-CoV-2 infection rate in assay [2] was 103% (inactive).
The matching figures for `c1ccc2c(c1)[I+]c1ccccc1-2` [diphenyleneiodonium] (0.833333 µM): 0.143 and 108% (inactive).
The matching figures for `COc1nccnc1NS(=O)(=O)c1ccc(N)cc1` [sulfametopyrazine] (10 µM): -0.162 and 112% (inactive).
As for `N#C/C(=C\c1ccc(O)c(O)c1)C(N)=O` [tyrphostin-AG-99] (10 µM), in assay [1], the morphology score stood at 0.0858. Moreover, in assay [2], the SARS-CoV-2 infection rate was 106% (inactive).
In the same order, the values of `COc1ccc2c(OCc3nnc4ccc(-c5ccccc5)nn34)ccnc2c1` (10 µM) are 0.0318 and 110% (inactive).
For `NC(=O)c1nc(Nc2ccccc2)sc1NC(=O)C1CCCCC1` (0.833333 µM), in assay [1], the morphology score was determined as 0.0658. In assay [2], the SARS-CoV-2 infection rate was 100% (inactive).
`N#Cc1c(N)nc(SCc2ncc[nH]2)c(C#N)c1-c1ccc(O)cc1` (10 µM) registered a morphology score in assay [1] of -0.0242. For the same molecule, the SARS-CoV-2 infection rate in assay [2] was 108% (inactive).
For the molecule `CS(=O)(=O)Nc1ccc(Cc2noc(-c3ccc4[nH]cc(CCN)c4c3)n2)cc1` (10 µM), the morphology score in assay [1] came to 0.141. The SARS-CoV-2 infection rate in assay [2] was 103% (inactive).
In assay [1], `NCC(O)c1ccc(O)cc1` (stereo unspecified) [octopamine] (10 µM) yielded a morphology score of -0.0363. The SARS-CoV-2 infection rate in assay [2] is 114% (inactive).
In turn, `CC(C)(C)c1ccc(CN(Cc2cccc(OCC(=O)O)c2)S(=O)(=O)c2cccnc2)cc1` [evatanepag] (10 µM) displayed a morphology score in assay [1] of -0.0093. Further, the SARS-CoV-2 infection rate in assay [2] is 97.5% (inactive).
The molecule `O=C1NC(=S)NC(=O)C1C(=O)Nc1ccccc1` [merbarone] (10 µM) came in with a morphology score in assay [1] of 0.103. In addition, the SARS-CoV-2 infection rate in assay [2] was 99% (inactive).
Molecule `CN1C(=O)C(F)=C[C@]2(C)[C@H]3CC[C@]4(C)[C@@H](C(=O)NCc5nc6cccnc6[nH]5)CC[C@H]4[C@@H]3CC[C@@H]12` (10 µM) displayed a morphology score in assay [1] of 0.0239. The SARS-CoV-2 infection rate in assay [2] is 100% (inactive).
The matching figures for `CCN(CC)C(=O)c1ccc(C2=CC3(CCNCC3)Oc3cccc(O)c32)cc1` (10 µM): 0.006 and 122% (inactive).
`O=C1NC(c2cccc([N+](=O)[O-])c2)=CCN1c1ccccc1O` [icilin] (10 µM) displayed a morphology score in assay [1] of 0.0675. Moreover, the SARS-CoV-2 infection rate in assay [2] was 100% (inactive).
In the case of `Cc1cccc(C)c1NC(=O)C[N+](C)(C)C` (10 µM), the morphology score in assay [1] worked out at 0.198. Further, the SARS-CoV-2 infection rate in assay [2] is 97% (inactive).
With `CC(=O)[C@@]12O[C@](C)(c3ccccc3)O[C@@H]1C[C@H]1[C@@H]3CCC4=CC(=O)CC[C@]4(C)[C@H]3CC[C@@]12C` [algestone-acetophenide] (10 µM), the morphology score in assay [1] was 0.363. Moreover, the SARS-CoV-2 infection rate in assay [2] is 88.5% (inactive).
`CCn1c(=O)c(-c2ccc(Cl)cc2Cl)cc2cnc(Nc3ccc(N4CCNCC4)c(F)c3)nc21` (0.833333 µM) yielded a morphology score in assay [1] of 0.097. Moreover, the SARS-CoV-2 infection rate in assay [2] is 106% (inactive).
The matching figures for `O=C(CCCl)NCc1ccccc1` [beclamide] (10 µM): 0.278 and 97.5% (inactive).
The matching figures for `c1cc2c(cc1[C@H]1OC[C@H]3[C@@H]1CO[C@@H]3c1ccc3c(c1)OCO3)OCO2` [sesamin] (10 µM): -0.0737 and 120% (inactive).
In the case of `CS(=O)(=O)c1cc(F)cc2c3c(n(Cc4ccc(Cl)cc4)c12)[C@@H](CC(=O)O)CC3` [laropiprant] (10 µM), in assay [1], the morphology score was determined as 0.0115. In assay [2], the SARS-CoV-2 infection rate was 106% (inactive).
Take `COc1ccccc1N1CCN(CCCCNC(=O)c2ccc(-c3ccc(C(C)=O)cc3)cc2)CC1` (10 µM): the morphology score in assay [1] is -0.218. Also, the SARS-CoV-2 infection rate in assay [2] was 113% (inactive).
Molecule `COc1cc2ncnc(Nc3ccc(O)c(Br)c3)c2cc1OC` (10 µM) returned a morphology score in assay [1] of -0.194. The SARS-CoV-2 infection rate in assay [2] is 103% (inactive).
For `CC1(COc2ccc3c(c2)ncn3-c2ccc3cccc(N4CCC(N)CC4)c3n2)COC1` [crenolanib] (0.833333 µM), the morphology score in assay [1] was -0.0592. In addition, the SARS-CoV-2 infection rate in assay [2] is 99.5% (inactive).
